# From ChEMBL document CHEMBL1857833, “Screening and optimization of specific chemical series against human African Trypanosomiasis (HAT)”
# Among all 4,400 compounds or so, about 390 (8.9%) showed an effect of 50% or more. For the sample, strong results were picked, then their nearest neighbours and some compounds at random.
# Tested on: Trypanosoma brucei
# Test: DNDI: Inhibition of Human African Trypanosomiasis, SBRI 427, in vitro at 2 ug.mL-1
# Type: functional
row,SMILES,% inhibition [%]
1,CN1CCCC1CCNCc1coc(-c2ccccc2Br)n1 (centres undefined),57
2,N/C(=N\O)c1ccc(Oc2cccc3ccccc23)nc1,36
3,COc1ccc(Oc2ncccc2/C(=N/O)NCc2cc(F)cc(F)c2)cc1,39
4,CCOc1ccccc1-c1nc(CN(C)CC(C)C)co1,3
5,CCCCNCc1coc(-c2ccc(C(C)(C)C)cc2)n1,99
6,Cc1cccc(Oc2ccc(/C(=N/O)n3ccnc3)cn2)c1,15
7,CCC(C)(C)N/C(=N\O)c1ccc(C)nc1Oc1ccc(Cl)cc1,-12
8,Fc1cccc(-c2nc(CN(Cc3ccccn3)Cc3ccccn3)co2)c1,4
9,COc1ccc(Oc2ncccc2/C(=N/O)N2CCCCC2)cc1,7
10,O/N=C(/c1cccnc1Oc1ccccc1Cl)N1CCN(c2ccc(F)cc2)CC1,3
11,CCN(Cc1coc(-c2ccccc2C)n1)c1ccc2c(c1)OCO2,13
12,CSc1ccc(Oc2nc(C)ccc2/C(=N/O)NC2CCCCC2)cc1,1
13,O/N=C(\NCCN1CCOCC1)c1ccc(Oc2cccc3cccnc23)nc1,9
14,Clc1ccc(-c2nc(CN(Cc3ccccn3)Cc3ccccn3)co2)c(Cl)c1,58
15,Cc1ccc(Oc2ncccc2/C(N)=N/O)cc1,21
16,CC(C)c1cccc(Oc2cc(/C(=N/O)NC3CCc4ccccc43)ccn2)c1 (centres undefined),4
17,CSc1ccccc1Oc1ncccc1/C(=N/O)NC1CCCC1,99
18,Cc1ccc(Oc2ncccc2/C(=N/O)NCc2ccccc2)c2c1CCC2,99
19,CCC(C)(C)N/C(=N\O)c1ccc(Oc2cc(C)cc(C(C)C)c2)nc1,91
20,COc1ccc(-c2nc(Cn3ccnc3C(C)C)co2)cc1,29
21,C=CCc1ccc(Oc2cc(/C(=N/O)NCc3cccnc3)ccn2)c(OC)c1,3
22,CC(C)c1ccc(Oc2ncccc2/C(=N/O)NCc2ccco2)cc1,96

row,SMILES,% inhibition [%]
1,c1coc(-c2nc(CN3CCCc4ccccc43)co2)c1,18
2,CN(CCc1ccccc1)Cc1coc(-c2ccccc2Cl)n1,17
3,COCC(C)NCc1coc(-c2cccc(C)c2)n1 (centres undefined),19
4,Cc1ccc(/C(=N/O)NCc2ccco2)c(Oc2cc(Cl)ccc2Cl)n1,62
5,O/N=C(/c1ccnc(Oc2ccc(F)c(Cl)c2)c1)N1CCCCC1,8
6,CC1CCCCN1CCCNCc1coc(-c2ccccc2Br)n1 (centres undefined),20
7,O/N=C(\NC1CCCC1)c1ccc(Oc2cccc3c2CCCC3)nc1,97
8,c1csc(-c2nc(CNCCN3CCOCC3)co2)c1,-8
9,CCOc1ccccc1CN/C(=N\O)c1ccc(C)nc1Oc1ccc(C)cc1,67
10,Cc1cc(Oc2ccc(/C(=N/O)n3ccnc3)cn2)cc(C(C)C)c1,1
11,Brc1ccccc1-c1nc(CNCCN2CCOCC2)co1,9
12,C1=CCN(Cc2coc(-c3ccco3)n2)CC1,30
13,Cc1cc(Oc2ccc(/C(=N/O)N3CCSCC3)cn2)cc(C(C)C)c1,4
14,CCOc1ccc(-c2nc(Cn3nc(N)cc3-c3ccccc3)co2)cc1,-17
15,O/N=C(\NCc1cccnc1)c1ccc(Oc2cc(Cl)ccc2Cl)nc1,8
16,COc1cc(C)ccc1Oc1nc(C)ccc1/C(=N/O)NCc1ccccn1,-7
17,CSc1ccc(Oc2nc(C)ccc2/C(=N/O)NC2CCC2)cc1,3
18,O/N=C(\NCc1cccs1)c1cccnc1OCc1ccccc1,10
19,CCCN/C(=N\O)c1ccc(Oc2cc(C)cc(C)c2)nc1,20
20,O/N=C(\NC1CCCC1)c1ccnc(Oc2cccc(F)c2)c1,82
21,Cc1ccccc1-c1nc(CN2CCN(C/C=C/c3ccccc3)CC2)co1,-34
22,Cc1cccc(-c2nc(Cn3ccnc3)co2)c1,15

row,SMILES,% inhibition [%]
1,CCC(CC)N/C(=N\O)c1ccnc(Oc2ccc(OC)cc2)c1,97
2,COc1cc(C)ccc1Oc1nc(C)ccc1/C(=N/O)NCC1CCCO1 (centres undefined),15
3,COc1ccc(CCN(C)Cc2coc(-c3ccc(C(F)(F)F)cc3)n2)cc1OC,7
4,Cc1cc(C)cc(Oc2ccc(/C(=N/O)Nc3ccccc3)cn2)c1,0
5,C=COCCCNCc1coc(-c2ccc(C(C)(C)C)cc2)n1,53
6,Brc1ccc(-c2nc(CN3CCCC3)co2)cc1,1
7,Cc1cc(C)cc(CN/C(=N\O)c2cccnc2OCc2ccccc2F)c1,83
8,Cc1ccc(/C(=N/O)NCC2CC2)c(Oc2cc(Cl)ccc2Cl)n1,-4
9,Cc1ccc(/C(=N/O)N2CCC(N(C)C)C2)c(OCc2cccc(F)c2)n1 (centres undefined),-7
10,CC(C)c1cccc(Oc2cc(/C(=N/O)N3CCC4CCCCC4C3)ccn2)c1 (centres undefined),9
11,COc1ccc(-c2nc(CN3CCCCC3)co2)cc1,4
12,Cc1cn(/C(=N\O)c2cccnc2Oc2c(F)cccc2F)cn1,-7
13,COc1cc(-c2nc(CN3CC[C@H]4CCCC[C@@H]4C3)co2)cc(OC)c1OC,-12
14,COc1cccc(Oc2ccc(/C(=N/O)Nc3ccc(C(C)C)cc3)cn2)c1,-4
15,O/N=C(\NC1CCCC1)c1ccnc(Oc2ccc(F)c(F)c2)c1,101
16,Cc1ccc(/C(=N/O)NCC2CC2)c(Oc2ccc(F)cc2)n1,33
17,Fc1cccc(-c2nc(CNc3cc[nH]n3)co2)c1,45
18,CCc1ccc(Oc2ncccc2/C(=N/O)NCc2ccccc2C)cc1,99
19,CC(C)COc1ncccc1/C(=N/O)NCc1c(F)cccc1F,-9
20,COc1cc(C)ccc1Oc1nc(C)ccc1/C(=N/O)NCc1ccccc1,99
21,CC(NCc1coc(-c2ccc(O)cc2)n1)C1CCCCC1 (centres undefined),0
22,CCN(Cc1coc(-c2cccc3ccccc23)n1)C(C)C,-1

row,SMILES,% inhibition [%]
1,c1ccc(C(c2ccccc2)N2CCN(Cc3coc(-c4ccco4)n3)CC2)cc1,0
2,O/N=C(/c1cccnc1Oc1ccc(F)cc1Cl)N1CCCCCC1,11
3,Clc1ccccc1-c1nc(CNC2CCN(Cc3ccccc3)CC2)co1,20
4,c1ccc(CN2CCN(Cc3coc(-c4cccc5ccccc45)n3)CC2)cc1,18
5,Cc1cc(C)cc(CN/C(=N\O)c2ccc(C)nc2OCc2ccccn2)c1,80
6,CCOC(=O)C1CCN(Cc2coc(-c3cccc(OC)c3)n2)CC1,37
7,Brc1ccccc1-c1nc(CNC23C[C@H]4C[C@@H](C2)C[C@@H](C3)C4)co1,48
8,CN(C)CCCNCc1coc(-c2ccc(F)cc2)n1,73
9,Cc1ccc(/C(=N/O)NCc2c(F)cccc2F)c(Oc2cc(Cl)ccc2Cl)n1,35
10,COc1ccccc1Oc1ncccc1/C(=N/O)NCC1CC1,96
11,COCC(C)N/C(=N\O)c1ccnc(Oc2ccc(Cl)cc2)c1 (centres undefined),99
12,CC1CCN(/C(=N\O)c2ccc(Oc3ccc(Cl)cc3)nc2)CC1,26
13,CCOc1ccccc1CN/C(=N\O)c1ccnc(Oc2ccc(Cl)cc2)c1,7
14,CC1CC(C)CN(/C(=N\O)c2ccc(Oc3ccc(Cl)cc3)nc2)C1 (centres undefined),0
15,CCCC(C)NCc1coc(-c2ccc(F)cc2)n1 (centres undefined),-16
16,CCCCCCC(C)NCc1coc(-c2cccc(C)c2)n1 (centres undefined),0
17,C=CCc1ccc(Oc2cc(/C(=N/O)NCc3ccncc3)ccn2)c(OC)c1,23
18,Cc1cccc(Oc2ccc(/C(=N/O)NC3CC(C)CC(C)(C)C3)cn2)c1 (centres undefined),47
19,CC(C)c1ccc(Oc2ccc(/C(N)=N/O)cn2)cc1,23
20,C[C@H]1C(NCc2coc(-c3cccs3)n2)C[C@@H]2C[C@H]1C2(C)C (some centres undefined),87
21,CC(NCc1coc(-c2ccc(C(F)(F)F)cc2)n1)c1ccccc1 (centres undefined),2
22,CCOc1ccccc1-c1nc(CNCc2ccc(C(C)(C)C)cc2)co1,6

row,SMILES,% inhibition [%]
1,COC(=O)C1CCN(/C(=N\O)c2cccnc2Oc2ccccc2OC)CC1,15
2,CSc1ccc(Oc2nc(C)ccc2/C(=N/O)N2c3ccccc3CCC2C)cc1C (centres undefined),0
3,Cc1ccc(/C(=N/O)N(C)Cc2cccnc2)c(OCc2ccccc2F)n1,0
4,Cc1ccc(/C(=N/O)NC2CCC2)c(Oc2ccc(Cl)cc2)n1,-9
5,CC(C)c1cccc(Oc2cc(/C(=N/O)N3CCC=N3)ccn2)c1,53
6,CCCCNCc1coc(-c2ccccc2)n1,20
7,Cc1ccccc1CN/C(=N\O)c1cccnc1Oc1cc(Cl)ccc1Cl,99
8,Cc1cc(C)cc(Oc2ccc(/C(=N/O)N3CCCCC3)cn2)c1,6
9,CCOc1ccccc1-c1nc(CN(CC)C2CCN(Cc3ccccc3)C2)co1 (centres undefined),-5
10,Cc1ccc(-c2nc(Cn3ccnc3C(C)C)co2)cc1,39
11,CCOc1ccccc1CN/C(=N\O)c1cccnc1Oc1ccc(OC)cc1,98
12,CCc1ccc(Oc2ncccc2/C(N)=N/O)cc1,1
13,O/N=C(\NCc1cc(F)cc(F)c1)c1cccnc1Oc1ccc(Cl)cc1,59
14,CCOc1ccccc1CN/C(=N\O)c1cccnc1Oc1c(F)cccc1F,41
15,Cc1ccc(/C(=N/O)N2CC=CC2)c(OCc2cccc(F)c2)n1,-19
16,CC(C)c1ccc(N/C(=N\O)c2ccnc(Oc3cccc(F)c3)c2)cc1,-2
17,O/N=C(\NC1CCc2ccccc21)c1ccc(Oc2c(F)c(F)cc(F)c2F)nc1 (centres undefined),19
18,CCOc1ccccc1-c1nc(CN(CCC#N)CC2CCCO2)co1 (centres undefined),-20
19,CCOc1ccccc1CN/C(=N\O)c1ccc(Oc2cc(C)cc(C)c2)nc1,28
20,CC1CCC(N/C(=N\O)c2ccnc(Oc3cccc4cnccc34)c2)CC1 (centres undefined),10
21,CCOc1ccc(Oc2ccc(/C(N)=N/O)cn2)cc1,10
